# Activity calls are given as the source filed them.
# Tests used:
# [1] = E. coli DRC41 culture turbidity changes, primary screen, E. coli filamentation inducer project, strain DRC41, OD650, 48 h (AID 1152);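 note: E. coli MC1000 strain DRC41 lacking acrAB efflux pump and sulA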; settings: E. coli DRC41 (acrAB sulA), higher = more signal, called active from +8 up or from −8 down
# [2] = small-molecule binders of probe aLefty1, primary screen, biochemical, small-molecule microarray, 635/667 nm fluorescence (AID 1153); settings: higher = more signal;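 note: score merges spot fluorescence with signal-to-noise ratio from the scanned slide images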
# [3] = PSAC antagonists in infected red cells, primary screen, cell-based, P. falciparum Indochina, OD700, 1 h (AID 1154); settings: P. falciparum Indochina infected RBC osmotic lysis, higher = more signal, called active from +8 up or from −8 down
# [4] = PSAC antagonists in infected red cells, primary screen, cell-based, P. falciparum Indochina, OD700, 2 h (AID 1155);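 note: lysis reports solute entry through the parasite surface anion channel PSAC; channel blockers reduce lysis of infected cells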; settings: P. falciparum Indochina infected erythrocytes, osmotic lysis OD700; higher = more signal, called active from +8 up or from −8 down
# [5] = osmotic lysis modulators in infected erythrocytes, primary screen, PSAC antagonist project, cell-based, P. falciparum Indochina, OD700, 3 h (AID 1156); settings: higher = more signal, called active from +8 up or from −8 down
# [6] = PSAC antagonists in infected red cells, primary screen, cell-based, P. falciparum Indochina, OD700, 18 h (AID 1157); settings: P. falciparum Indochina infected erythrocytes, osmotic lysis OD700, 18 h; higher = more signal, called active from +8 up or from −8 down
# [7] = modulators of S6 phosphorylation in cells, primary screen, cell-based, A549, cytoblot, luminescence, serum-stimulated (AID 1158); settings: A549 phospho-S6 cytoblot, 5 h, higher = more signal;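 note: serum-stimulated A549 lung adenocarcinoma cells; signal is phosphorylated S6 detected by cytoblot immunostaining with HRP secondary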
# [8] = target: NADPH oxidase 2 (Homo sapiens) (UniProt P04839); test: NOX2-dependent H2O2 signal modulators, primary screen, NOX inhibitor project, cell-based, HEK293-NOX2, PMA-stimulated, Amplex Red fluorescence (AID 1159); settings: 45 min, higher = more signal, called active from +8 up or from −8 down; note: test concentration not given here
# Chain of NADPH oxidase 2 (Homo sapiens) (P04839 whole entry, looked up): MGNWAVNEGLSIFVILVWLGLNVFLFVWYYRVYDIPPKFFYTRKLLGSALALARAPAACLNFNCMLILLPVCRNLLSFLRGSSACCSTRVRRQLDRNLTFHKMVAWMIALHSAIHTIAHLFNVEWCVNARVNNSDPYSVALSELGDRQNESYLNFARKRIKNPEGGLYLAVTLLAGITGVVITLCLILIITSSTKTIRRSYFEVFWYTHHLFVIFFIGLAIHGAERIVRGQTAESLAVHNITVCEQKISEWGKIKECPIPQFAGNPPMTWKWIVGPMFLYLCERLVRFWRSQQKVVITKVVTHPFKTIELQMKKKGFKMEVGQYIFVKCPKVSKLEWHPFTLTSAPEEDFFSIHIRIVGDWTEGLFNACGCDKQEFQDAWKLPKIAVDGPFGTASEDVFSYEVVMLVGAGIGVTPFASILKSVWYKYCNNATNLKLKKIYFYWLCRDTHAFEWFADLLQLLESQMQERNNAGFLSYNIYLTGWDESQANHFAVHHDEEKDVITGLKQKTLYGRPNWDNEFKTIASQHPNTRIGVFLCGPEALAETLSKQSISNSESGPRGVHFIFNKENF
# [9] = target: NADPH oxidase 4 (Homo sapiens) (UniProt Q9NPH5); test: NOX4-dependent H2O2 signal modulators, primary screen, NOX inhibitor project, cell-based, HEK293-NOX4, tetracycline-induced, Amplex Red fluorescence (AID 1160); settings: 45 min, higher = more signal, called active from +8 up or from −8 down
# Chain of NADPH oxidase 4 (Homo sapiens) (Q9NPH5 whole entry, looked up): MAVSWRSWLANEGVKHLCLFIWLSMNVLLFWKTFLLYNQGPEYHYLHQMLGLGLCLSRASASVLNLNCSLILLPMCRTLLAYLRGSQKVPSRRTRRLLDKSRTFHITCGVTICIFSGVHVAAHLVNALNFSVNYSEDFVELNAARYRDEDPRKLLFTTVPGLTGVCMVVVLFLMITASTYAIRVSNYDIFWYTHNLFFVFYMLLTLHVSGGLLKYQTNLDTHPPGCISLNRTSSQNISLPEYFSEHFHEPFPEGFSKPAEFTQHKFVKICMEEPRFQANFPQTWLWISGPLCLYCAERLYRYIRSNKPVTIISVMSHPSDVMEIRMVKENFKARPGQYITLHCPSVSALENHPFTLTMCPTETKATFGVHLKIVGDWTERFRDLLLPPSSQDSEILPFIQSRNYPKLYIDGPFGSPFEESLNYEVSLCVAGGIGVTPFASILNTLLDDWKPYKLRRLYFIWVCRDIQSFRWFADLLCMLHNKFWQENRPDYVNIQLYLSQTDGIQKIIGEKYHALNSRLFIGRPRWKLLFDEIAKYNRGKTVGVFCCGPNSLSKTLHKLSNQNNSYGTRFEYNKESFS
# [10] = target: NADPH oxidase 5 (Homo sapiens) (UniProt Q96PH1); test: NOX5-dependent H2O2 signal modulators, primary screen, NOX inhibitor project, cell-based, HEK293-NOX5, Amplex Red fluorescence (AID 1161); settings: HEK293-NOX5, ionomycin, 45 min, higher = more signal
# Chain of NADPH oxidase 5 (Homo sapiens) (Q96PH1 whole entry, looked up): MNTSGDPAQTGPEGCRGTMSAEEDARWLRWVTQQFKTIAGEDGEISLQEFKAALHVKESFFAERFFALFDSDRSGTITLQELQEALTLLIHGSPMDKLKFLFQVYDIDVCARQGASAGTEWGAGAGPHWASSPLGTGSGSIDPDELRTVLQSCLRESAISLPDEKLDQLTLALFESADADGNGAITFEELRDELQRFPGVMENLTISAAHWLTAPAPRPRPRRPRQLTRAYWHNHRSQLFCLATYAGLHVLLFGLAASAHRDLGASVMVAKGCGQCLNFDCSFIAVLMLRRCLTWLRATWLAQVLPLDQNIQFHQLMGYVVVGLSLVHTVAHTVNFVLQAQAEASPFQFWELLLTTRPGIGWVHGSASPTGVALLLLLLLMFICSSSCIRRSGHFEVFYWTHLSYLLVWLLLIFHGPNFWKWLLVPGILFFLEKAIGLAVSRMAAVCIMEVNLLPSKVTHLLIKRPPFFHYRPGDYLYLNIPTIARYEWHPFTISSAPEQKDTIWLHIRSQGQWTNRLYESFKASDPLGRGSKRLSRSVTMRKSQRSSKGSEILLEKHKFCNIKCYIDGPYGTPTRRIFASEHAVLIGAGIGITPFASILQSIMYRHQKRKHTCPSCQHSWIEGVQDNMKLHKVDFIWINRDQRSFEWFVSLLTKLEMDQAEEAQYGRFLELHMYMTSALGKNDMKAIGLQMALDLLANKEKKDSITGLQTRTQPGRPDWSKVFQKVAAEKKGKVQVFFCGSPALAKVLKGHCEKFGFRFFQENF
Structure (SMILES),z-score [1],composite z-score [2],z-score [3],z-score [4],z-score [5],z-score [6],z-score [7],z-score [8],z-score [9],z-score [10]
O=C/C=C/c1ccc(Cl)cc1,0.73 (inactive),-0.0885,-0.406 (inactive),-2.04 (inactive),-0.316 (inactive),-2.54 (inactive),0.617,-0.506 (inactive),-0.869 (inactive),1.44
C=CC(=C)C1=CCO[C@@H]1[C@H]1CCCN1S(=O)(=O)c1ccccc1[N+](=O)[O-],0.279 (inactive),-0.148,2.97 (inactive),0.577 (inactive),0.544 (inactive),0.281 (inactive),-0.031,0.516 (inactive),1.06 (inactive),0.77
C=C[C@@H](COC(C)=O)N(Cc1ccc([N+](=O)[O-])cc1)S(=O)(=O)c1ccc(Br)cc1,2 (inactive),0.0012,7.66 (inactive),0.824 (inactive),2.31 (inactive),0.79 (inactive),0.354,0.495 (inactive),0.851 (inactive),-0.559
CC(C)CNC(=O)[C@@]1(c2ccc([N+](=O)[O-])cc2)CC(=O)N(CC23CC4CC(CC(C4)C2)C3)[C@@H]1c1ccc(CO)cc1I,-0.998 (inactive),-0.0114,17.2 (active),3.11 (inactive),2.73 (inactive),1.41 (inactive),-0.472,2 (inactive),-1.12 (inactive),1.75
CCOC(=O)C1=CCC(C(C)(C)C)N(S(=O)(=O)c2ccc(C)cc2)C1 (stereo not given),-1.32 (inactive),0.0494,1.53 (inactive),0.768 (inactive),0.281 (inactive),0.289 (inactive),-0.693,-0.124 (inactive),-1.21 (inactive),0.194
CCCCCN1CC=CC23O[C@@H]4C=CCOC(=O)[C@@H]4[C@H]2C(=O)N(CCCO)[C@@H]3C1=O (stereo not given in full),3.22 (inactive),-0.149,-0.322 (inactive),-0.397 (inactive),0.993 (inactive),-0.501 (inactive),0.724,-0.169 (inactive),-0.724 (inactive),-1.14
NCCCCCCNC(=O)[C@H]1C[C@H]2C(=O)NCC(=O)N2[C@H]1c1cccc(OCCO)c1,1.17 (inactive),0.119,1.68 (inactive),-0.0225 (inactive),-1.63 (inactive),0.202 (inactive),0.384,0.719 (inactive),0.513 (inactive),1.36
COc1ccc([Si](C)(C)[C@@H]2[C@@H](CC(=O)N3CCC[C@H]3CO)O[C@]3(C(=O)N(C)c4c(Br)cc(C)cc43)[C@H]2C)cc1,-0.674 (inactive),-0.251,5.59 (inactive),0.576 (inactive),0.405 (inactive),0.768 (inactive),-0.415,1.73 (inactive),1.17 (inactive),3.69
C=C(CCCC)/C(=C/C[C@H](OC(C)=O)c1ccc(CO)o1)c1cnc2ccccc2c1,-0.134 (inactive),0.0557,5.4 (inactive),0.452 (inactive),0.435 (inactive),0.136 (inactive),0.307,-0.719 (inactive),-0.447 (inactive),-0.582
COc1ccc(C(=O)Nc2cccc(CN3C(=O)[C@]4(O[C@H](CC(=O)N5CCC[C@H]5CO)[C@@H]([Si](C)(C)c5ccc(OC)cc5)[C@@H]4C)c4ccccc43)c2)cc1,0.0295 (inactive),-0.012,4.29 (inactive),1.45 (inactive),-0.546 (inactive),0.451 (inactive),1.97,2.73 (inactive),1.65 (inactive),4.27
COC(=O)[C@@]1(Cc2ccc(OC)cc2)[C@H]2c3cc(C(=O)N4CCCC4)n(Cc4cc(F)cc5c4OCOC5)c3C[C@H]2CN1C(=O)c1ccccc1,-2.14 (inactive),-0.12,1.15 (inactive),0.142 (inactive),0.951 (inactive),0.522 (inactive),-0.0863,-0.327 (inactive),-1.94 (inactive),-1.06
O=C(O)[C@H]1C[C@H]2C(=O)NCC(=O)N2[C@H]1c1ccc(O)cc1,1.55 (inactive),-0.0171,2.81 (inactive),0.898 (inactive),-2.6 (inactive),0.276 (inactive),0.586,-1.99 (inactive),-1.12 (inactive),-0.575
COc1ccc([Si](C)(C)[C@H]2[C@H](CC(=O)N(CCO)Cc3ccccc3)O[C@@]3(C(=O)N(Cc4cccc(N5CCC5=O)c4)c4ccccc43)[C@@H]2C)cc1,2.2 (inactive),0.356,11.6 (active),1.88 (inactive),-0.614 (inactive),-0.356 (inactive),0.408,0.804 (inactive),0.957 (inactive),1.43
COc1ccc(CCNC(=O)[C@@]2(Sc3ccc(C)cc3)CC(=O)N(Cc3ccccc3Cl)[C@@H]2c2ccc(CO)cc2I)cc1,0.265 (inactive),0.198,9.86 (active),0.902 (inactive),1.53 (inactive),0.231 (inactive),0.0671,1.54 (inactive),-1.54 (inactive),1.32
O=C1N(CCS(=O)(=O)c2ccccc2)Cc2ccccc2C[C@]12N=C(c1ccc(OCCCO)cc1)O[C@@H]2c1ccccc1,0.697 (inactive),1.66,22.2 (active),8.54 (active),0.443 (inactive),0.427 (inactive),2.67,-0.282 (inactive),1 (inactive),-0.517
[N-]=[N+]=NCc1ccccc1C[C@]1(C(=O)O)N=C(c2ccc(OCCCO)cc2)O[C@H]1c1ccccc1,-0.0931 (inactive),0.0299,9.62 (active),0.754 (inactive),-0.468 (inactive),-0.0988 (inactive),-0.381,0.453 (inactive),1.4 (inactive),1.68
O=C/C=C/c1ccc2c(c1)OCO2,0.586 (inactive),-0.205,-0.448 (inactive),-1.11 (inactive),0.321 (inactive),-2.47 (inactive),1.25,-0.41 (inactive),-0.502 (inactive),0.961
COC(=O)C[C@H]1O[C@]2(C(=O)N(Cc3ccccc3)c3ccc(NC(C)=O)cc32)[C@@H](C)[C@@H]1[Si](C)(C)c1ccc(OC)cc1,-0.202 (inactive),-0.179,2.19 (inactive),0.984 (inactive),0.659 (inactive),0.304 (inactive),0.186,-0.0156 (inactive),0.288 (inactive),2.89
C[C@]1(C(=O)NCc2ccccc2)c2ccccc2C(=O)N(Cc2ccc(OC(F)(F)F)cc2)[C@H]1c1ccc(CO)cc1,1.17 (inactive),-0.142,3.54 (inactive),-0.18 (inactive),-0.495 (inactive),-0.779 (inactive),0.843,-0.944 (inactive),-1.33 (inactive),-0.499
O=C1O[C@H](c2ccccc2)[C@H](c2ccccc2)N2[C@H]1[C@@H](C(=O)NC[C@H](O)c1ccccc1)[C@]1(C(=O)Nc3ccc(C#CCCO)cc31)[C@H]2c1ccc(O)cc1,0.39 (inactive),-0.293,0.211 (inactive),-0.709 (inactive),-0.317 (inactive),-1.23 (inactive),1.21,-0.687 (inactive),0.0169 (inactive),-3.93
C[N+](C)(C)CCCCCCNC(=O)[C@H]1C[C@H]2C(=O)N3CCC[C@H]3C(=O)N2[C@H]1c1ccc(O)cc1,0.864 (inactive),-0.0489,1.37 (inactive),-0.948 (inactive),-0.937 (inactive),-1.44 (inactive),0.707,-0.87 (inactive),-1 (inactive),-2.81
COCCOC(=O)N1C(=O)[C@@]2(c3cc(C#CCC(C(=O)OC)C(=O)OC)ccc31)[C@H](c1ccccc1OCCO)N1[C@H](c3ccccc3)[C@H](c3ccccc3)OC(=O)[C@H]1[C@@H]2C(N)=O,0.483 (inactive),0.479,7.64 (inactive),2.55 (inactive),0.678 (inactive),1.42 (inactive),-0.127,0.821 (inactive),0.383 (inactive),-1.85
O=C1c2ccccc2[C@@]2(Cc3ccccc3N(Cc3ccccc3)C2=O)[C@H](c2ccc(CO)cc2)N1C1CCCCC1,0.414 (inactive),0.0437,-0.101 (inactive),0.546 (inactive),0.105 (inactive),0.327 (inactive),0.126,0.162 (inactive),-0.143 (inactive),-0.548
C=CCNC(=O)[C@H]1[C@@H]2C(=O)O[C@@H](c3ccccc3)[C@@H](c3ccccc3)N2[C@@H](c2ccc(O)cc2)[C@]12C(=O)N(C(=O)OCCOC)c1ccc(C#CCCO)cc12,1.23 (inactive),0.0341,1.89 (inactive),0.658 (inactive),0.958 (inactive),0.418 (inactive),0.102,0.74 (inactive),0.261 (inactive),0.533
COCCOC(=O)N1C(=O)[C@@]2(c3cc(C#CC4=CCCCC4)ccc31)[C@H](C(=O)N1CCc3cc(OC)c(OC)cc3C1)[C@H]1C(=O)O[C@H](c3ccccc3)[C@H](c3ccccc3)N1[C@@H]2c1ccccc1OCCO,0.585 (inactive),-0.012,2.4 (inactive),0.876 (inactive),0.827 (inactive),0.703 (inactive),-0.113,1.72 (inactive),0.58 (inactive),1.99

# Source: PubChem BioAssay
